Assay results taken from PubChem BioAssay (NCATS).
Results filed as inconclusive are left out. Calls of active or inactive are those of the source. Unless noted, calls come from the whole dose curve; as a rule, active = well fitted curve in the direction sought with a large enough effect; inconclusive = small, poorly fitted or top-dose-only effect, or another doubt; inactive = no such curve, though single readings can be large; an effect the other way counts as inactive or inconclusive. Residues, ends and D or L forms follow the SMILES beside them. *: point of attachment. Cbz = O=C(OCc1ccccc1)*

What was measured:
[1] = target: Phenylethanolamine N-methyltransferase (Homo sapiens) (UniProt P11086); test: Confirmatory Screen for Target Class Profiling of Small Molecule Inhibitors of Methyltransferases (AID 1745852); details: MTase-Glo luminescence, SAH detection, recombinant enzyme; measured here: PNMT max response; stronger effect = lower value
Sequence of Phenylethanolamine N-methyltransferase (Homo sapiens) (P11086 whole entry, looked up): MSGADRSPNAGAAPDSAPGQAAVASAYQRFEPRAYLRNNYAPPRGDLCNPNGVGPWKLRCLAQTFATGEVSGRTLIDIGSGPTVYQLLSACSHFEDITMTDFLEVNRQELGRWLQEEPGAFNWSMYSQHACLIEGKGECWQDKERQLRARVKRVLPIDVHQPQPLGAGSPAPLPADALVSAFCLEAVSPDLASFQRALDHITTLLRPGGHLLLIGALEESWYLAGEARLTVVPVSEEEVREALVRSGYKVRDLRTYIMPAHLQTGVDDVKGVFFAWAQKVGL

[2] = target: Glutathione peroxidase 1 (Homo sapiens) (UniProt P07203); test: Primary qHTS Assay for Inhibitors of Recombinant Selenoprotein Glutathione Peroxidase 1 (GPX1) (AID 1845191); details: recombinant GPX1, GR-coupled NADPH fluorescence, 15 min; series mostly up to 48.8 µM; note: nearly all actives have a fitted effect of over 65% in size; note: potency is the fitted concentration of half-maximal effect
Sequence of Glutathione peroxidase 1 (Homo sapiens) (P07203 whole entry, looked up): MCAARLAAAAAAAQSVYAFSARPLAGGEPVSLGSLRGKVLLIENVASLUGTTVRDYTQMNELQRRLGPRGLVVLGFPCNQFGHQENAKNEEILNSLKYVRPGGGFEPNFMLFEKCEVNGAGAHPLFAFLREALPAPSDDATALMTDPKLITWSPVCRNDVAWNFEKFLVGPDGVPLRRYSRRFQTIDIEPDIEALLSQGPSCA
Method in brief: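 10 nM GPX1 + cpd, 30 min RT; start w/ 1 mM GSH, 0.5 mM cumene hydroperoxide, 0.5 mM NADPH, 100 nM GR, 0.01% BSA; buffer 50 mM Tris-HCl pH 7.5, 2 mM EDTA, 150 mM NaCl; Fl 340/450, 0 & 15 min.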

[3] = Quantitative High-Throughput drug screen in 47 multiple myeloma cell lines against the NCATS MIPE library collection: FR4_PLB cell viability assay (AID 1918924; note: nearly all actives have a fitted effect of over 35% in size; note: potency is the fitted concentration of half-maximal effect); details: FR4_PLB myeloma cells viability, CellTiter-Glo ATP, 48 h; series mostly up to 45.8 µM
Method in brief: (§1)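 Primary qHTS used for cherry-picking: cells at 500/well, library compounds for 48 h (37C, 5% CO2), luminescent ATP assay.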

[4] = Quantitative High-Throughput drug screen in 47 multiple myeloma cell lines against the NCATS MIPE library collection: Delta47_JCRB cell viability assay (AID 1918925; note: nearly all actives have a fitted effect of over 45% in size; note: potency is the fitted concentration of half-maximal effect); details: Delta47 myeloma viability, CellTiter-Glo ATP, 48 h; series mostly up to 45.8 µM
Method in brief: (§2)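 Myeloma cells (500 per well) were exposed to MIPE 4.0 compounds by pin transfer and incubated 48 hours at 37C, 5% CO2. Viability was read as ATP by CellTiter-Glo luminescence, normalised to DMSO (100%) and media-only (0%) wells.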

[5] = Quantitative High-Throughput drug screen in 47 multiple myeloma cell lines against the NCATS MIPE library collection: EJM_DSMZ cell viability assay (AID 1918926; note: nearly all actives have a fitted effect of over 30% in size; note: potency is the fitted concentration of half-maximal effect); details: EJM myeloma cell viability, CellTiter-Glo ATP, 48 h; series mostly up to 45.8 µM
Method in brief: as §2

[6] = Quantitative High-Throughput drug screen in 47 multiple myeloma cell lines against the NCATS MIPE library collection: AMO1_DSMZ cell viability assay (AID 1918927; note: nearly all actives have a fitted effect of over 30% in size; note: potency is the fitted concentration of half-maximal effect); details: AMO1 myeloma cells viability, CellTiter-Glo ATP luminescence, 48 h; series mostly up to 45.8 µM
Method in brief: as §2

[7] = Quantitative High-Throughput drug screen in 47 multiple myeloma cell lines against the NCATS MIPE library collection: ARP1_JJKsccF8 cell viability assay (AID 1918928; note: nearly all actives have a fitted effect of over 40% in size; note: potency is the fitted concentration of half-maximal effect); details: ARP1 myeloma cells viability, CellTiter-Glo ATP, 48 h; series mostly up to 45.8 µM
Method in brief: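 Luminescence from CellTiter-Glo, taken after 5 min at room temperature, reports cellular ATP as viability. Cells (500 per well) had been treated 48 h at 37 °C with MIPE 4.0 compounds, scaled between DMSO and medium-only controls.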

[8] = target: Phospholipid hydroperoxide glutathione peroxidase GPX4 (Homo sapiens) (UniProt P36969); test: Primary qHTS Assay for Inhibitors of Recombinant Selenoprotein Glutathione Peroxidase 4 (GPX4) (AID 1845192); details: recombinant GPX4, GR-coupled NADPH fluorescence, 15 min; series mostly up to 50 µM; note: nearly all actives have a fitted effect of over 65% in size; note: potency is the fitted concentration of half-maximal effect
Sequence of Phospholipid hydroperoxide glutathione peroxidase GPX4 (Homo sapiens) (P36969 whole entry, looked up): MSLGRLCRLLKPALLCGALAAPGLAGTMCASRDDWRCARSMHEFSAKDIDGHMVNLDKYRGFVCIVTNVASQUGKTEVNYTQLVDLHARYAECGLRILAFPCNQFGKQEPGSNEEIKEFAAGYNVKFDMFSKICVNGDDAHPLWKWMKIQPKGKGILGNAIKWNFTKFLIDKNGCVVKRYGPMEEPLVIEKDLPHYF
Method in brief: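 NADPH consumption, followed by fluorescence at 340/450 nm between 0 and 15 min, reports GPX4 activity via coupled glutathione reductase (100 nM). Enzyme 200 nM was pre-exposed to compound 30 min; 0.5 mM cumene hydroperoxide and 1 mM GSH served as substrates.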

[9] = target: Luciferin 4-monooxygenase (Photinus pyralis) (UniProt P08659); test: Primary firefly luciferase (FLuc) qHTS assay for identification of artifact compounds. (AID 1845220); details: purified firefly luciferase, luminescence, 5 min; series mostly up to 54.1 µM; note: nearly all actives have a fitted effect of over 60% in size
Method in brief: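 FLuc 10 nM; luciferin 10 uM; ATP 10 uM; Tris-acetate pH 7.6, Mg-acetate 10 mM; 15 min RT preincubation; 5 min reaction; luminescence.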

[10] = Primary fluorescence-based thiol-reactive (MSTI) qHTS assay for identification of artifact compounds. (AID 1845221); details: MSTI thiol-reactivity probe, 1 h; series mostly up to 53.8 µM;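 note: thiol-reactive compounds lower the probe fluorescence signal; nearly all actives have a fitted effect of over 65% in size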
Method in brief: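 In PBS pH 7.4 with 2% DMSO, each compound met 4 uM MSTI for one hour at ambient temperature, shielded from light, before fluorescence detection.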

[11] = tested on: Nanoluciferase (engineered Oplophorus gracilirostris luciferase); test: Primary Nanoluciferase (NLuc) qHTS assay for identification of artifact compounds. (AID 1845222); details: NLuc-conditioned medium, Nano-Glo luminescence, 5 min; series mostly up to 54.1 µM;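 note: NLuc secreted into diluted conditioned medium of S16 cells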
Method in brief: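 NLuc from S16 cell medium (1:55) plus test compounds, 15 min, room temperature. Luminescence after Nano-Glo (1:100) addition, 5 min.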

[12] = Quantitative High-Throughput drug screen in 47 multiple myeloma cell lines against the NCATS MIPE library collection: ARD_JJKsccE7 cell viability assay (AID 1918929; note: potency is the fitted concentration of half-maximal effect); details: ARD myeloma cell line viability, CellTiter-Glo, 48 h; series mostly up to 45.8 µM
Method in brief: as §2

[13] = Quantitative High-Throughput drug screen in 47 multiple myeloma cell lines against the NCATS MIPE library collection: Karpas620_DSMZ cell viability assay (AID 1918959); details: Karpas620 myeloma viability, CellTiter-Glo ATP luminescence, 48 h; series mostly up to 45.8 µM; note: nearly all actives have a fitted effect of over 30% in size; note: potency is the fitted concentration of half-maximal effect
Method in brief: as §1

[14] = NCATS anti-infectives library activity on the primary C. elegans qHTS viability assay (AID 1745855; calls by dose curve; note: potency is the fitted concentration of half-maximal effect); details: C. elegans worm area imaging, day 7; series mostly up to 41.8 µM
Method in brief: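 Viability is taken from GFP fluorescence of PE254-GFP-FLuc C. elegans imaged by laser cytometry over 7 days. Ten L1 worms per well grow at 21 °C on TOP10 E. coli capsules with titrated compound; levamisole marks toxicity.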

[15] = Primary redox qHTS assay for identification of artifact compounds. (AID 1845223); details: Amplex Red/HRP redox cycling with DTT, fluorescence; series mostly up to 53.8 µM
Method in brief: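 Amplex Red (25 uM) and HRP (250 mU/mL) in HBSS, with compounds for 15 min, then 250 uM DTT for 30 min, room temperature, dark. Fluorescence 525/598 nm read; normalized to DMSO and 10 uM DA3003; Hill fit.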

[16] = Viability counterscreen for antagonist of constitutive androstane receptor (CAR) against the NCATS DSHEA and TCM libraries (AID 1794837); details: CAR reporter cell line viability counterscreen, qHTS; series mostly up to 40 µM;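 note: compound exposure lasted 24 h before viability reading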
Method in brief: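 Cell viability, CellTiter-Fluor, Ex/Em 405/540 nm, 1 h at 37C. HepG2-CYP2B6-hCAR, 2,500 cells/well; cpds + CITCO 48 uM final (antagonist mode), 24 h, 37C/5% CO2.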

[17] = Viability counterscreen for agonist of constitutive androstane receptor (CAR) against the NCATS DSHEA and TCM libraries (AID 1794838); details: HepG2 cell viability counterscreen, CAR agonist assay, co-treated with 0.75 µM CAR antagonist; series mostly up to 40 µM
Method in brief: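 Viability by CellTiter-Fluor fluorescence, 405/540 nm, after 1 h at 37C. HepG2-CYP2B6-hCAR cells were exposed 24 h to test substances in presence of 0.75 uM PK11195 (final).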

[18] = target: Nuclear receptor subfamily 1 group I member 3 (Homo sapiens) (UniProt Q14994); test: Primary qHTS for agonist of constitutive androstane receptor (CAR) against the NCATS DSHEA and TCM libraries (AID 1794839); details: CAR agonist reporter cells, qHTS luminescence, CAR antagonist co-added at 0.75 µM; series mostly up to 40 µM;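 note: HepG2 cells expressing human CAR with a CYP2B6 reporter plus PK11195 antagonist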
Sequence of Nuclear receptor subfamily 1 group I member 3 (Homo sapiens) (Q14994 whole entry, looked up): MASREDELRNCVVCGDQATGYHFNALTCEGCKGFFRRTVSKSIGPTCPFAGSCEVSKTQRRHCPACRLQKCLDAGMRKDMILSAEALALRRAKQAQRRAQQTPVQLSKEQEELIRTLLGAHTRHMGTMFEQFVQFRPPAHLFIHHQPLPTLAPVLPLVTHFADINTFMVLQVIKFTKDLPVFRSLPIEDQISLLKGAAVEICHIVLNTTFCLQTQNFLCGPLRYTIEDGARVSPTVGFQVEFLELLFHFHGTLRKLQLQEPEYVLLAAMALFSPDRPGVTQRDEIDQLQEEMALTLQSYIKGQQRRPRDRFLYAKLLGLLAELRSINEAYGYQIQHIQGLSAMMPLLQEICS
Method in brief: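 Luminescence from ONE-Glo luciferase was the agonist read-out in HepG2-CYP2B6-hCAR cells exposed 24 h to test substances. Wells also held the CAR antagonist PK11195 at 0.75 µM final. Viability was by CellTiter-Fluor fluorescence.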

[19] = HepG2 viability counterscreen (readout 2: ATP content) against the NCATS DSHEA and TCM libraries (AID 1794840); details: ATP content luminescence; series mostly up to 27.3 µM
Method in brief: (§3)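 1,000 HepG2 cells/well, 4 h attach; compounds ~24 h, 37C/5% CO2. Readout 1: GF-AFC 25 uM final, 30 min, fluorescence 380/510 nm. Readout 2: CellTiter-Glo, 30 min RT, luminescence.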

[20] = HepG2 viability counterscreen (readout 1: protease activity) against the NCATS DSHEA and TCM libraries (AID 1794841); details: qHTS concentration series; series mostly up to 27.3 µM;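 note: cells exposed to compounds for about 24 h before the protease read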
Method in brief: as §3

Cn1cc(-c2cnn3c(N)c(Br)c([C@H]4CCCNC4)nc23)cn1
inactive: Potency [2]
-78.4%: activity [1]
active: Potency [3] 132 nM | Potency [4] 743 nM | Potency [5] 372 nM | Potency [6] 1480 nM | Potency [7] 3320 nM

CCc1ccc(C(=O)Nc2cc(CN3CCN(C)CC3)cc(C(F)(F)F)c2)cc1C#Cc1cnc2ccnn2c1
inactive: Potency [2] | Potency [8] | Potency [9] | Potency [10] | outcome [11]
active: Potency [3] 11800 nM | Potency [5] 16600 nM | Potency [7] 5900 nM | Potency [12] 8330 nM | Potency [13] 5260 nM

CC(C)C[C@@H](C=O)NC(=O)[C@H](CC(C)C)NC(=O)[C@H](CC(C)C)NC(=O)OCc1ccccc1 (Cbz-Leu-Leu-Leu-aldehyde)
inactive: Potency [14] | Potency [2] | Potency [8]
active: Potency [3] 590 nM | Potency [4] 105 nM | Potency [5] 833 nM | Potency [6] 105 nM | Potency [7] 332 nM | Potency [12] 105 nM | Potency [13] 148 nM

Cc1cncc2cccc(S(=O)(=O)N3CCCN(C(=O)CN)C[C@@H]3C)c12
active: Potency [4] 23500 nM | Potency [5] 23500 nM | Potency [6] 10500 nM
inactive: Potency [2] | Potency [8] | Potency [9] | Potency [10] | outcome [11] | Potency [15]

CC(O)(C#Cc1ccc2c(c1)N(c1nc(N)ncc1Cl)CC2)c1nccs1 (stereo not given)
active: Potency [4] 2090 nM | Potency [5] 11800 nM | Potency [12] 18700 nM
inactive: Potency [2] | Potency [8] | Potency [9] | Potency [10] | outcome [11]

COc1ccc(C(C)=O)c(O)c1
inactive: outcome [16] | outcome [17] | outcome [18] | outcome [19] | outcome [20] | Potency [3] | Potency [5] | Potency [6] | Potency [7] | Potency [12] | Potency [13]

Cc1cc(O)c2c(c1)C(=O)c1cccc(O)c1C2=O
inactive: Potency [14] | Potency [8] | Potency [3] | Potency [4] | Potency [5] | Potency [6] | Potency [12]
active: Potency [2] 8170 nM

CC(C)C[C@H](NC(=O)[C@@H](NC(=O)c1cccc(-c2ccccc2)n1)[C@@H](C)O)B(O)O
inactive: Potency [2] | Potency [8] | Potency [9] | Potency [10] | outcome [11]
active: Potency [14] 2050 nM | Potency [3] 20.9 nM | Potency [4] 16.6 nM | Potency [5] 46.9 nM | Potency [7] 16.6 nM | Potency [13] 14.8 nM

CC1=C(C(=O)Nc2cc3cn[nH]c3cc2F)C(c2ccc(Cl)cc2F)N=C(c2ccnc(Cl)c2)N1 (stereo not given)
active: Potency [4] 11800 nM | Potency [6] 14800 nM | Potency [12] 20900 nM | Potency [13] 18700 nM
inactive: Potency [2] | Potency [8] | Potency [9] | Potency [10] | Potency [15]

O=C1c2c(O)cccc2[C@@H]([C@@H]2O[C@H](CO)[C@@H](O)[C@H](O)[C@H]2O)c2cc(CO)cc(O)c21
inactive: outcome [16] | outcome [17] | outcome [18] | outcome [19] | outcome [20] | Potency [5] | Potency [6] | Potency [7] | Potency [12] | Potency [13]

Cc1cnc(Nc2ccc(CN3CCOCC3)cc2)nc1Nc1cccc(S(=O)(=O)NC(C)(C)C)c1
-4.34%: activity [1]
active: Potency [3] 2640 nM | Potency [4] 1870 nM | Potency [5] 5900 nM | Potency [7] 3320 nM
inactive: Potency [2] | Potency [8] | Potency [9] | Potency [10] | outcome [11] | Potency [15]

c1cncc(CN2CCC(n3ncc4c(N5CCOCC5)nc(-c5ccc6[nH]ccc6c5)nc43)CC2)c1
active: Potency [3] 4690 nM | Potency [4] 743 nM | Potency [5] 5900 nM | Potency [7] 3320 nM
inactive: Potency [2] | Potency [8] | Potency [9] | Potency [10] | outcome [11] | Potency [15] | Potency [13]

C[N+]1(C)[C@@H]2C[C@@H](OC(=O)C(O)(c3cccs3)c3cccs3)C[C@H]1[C@@H]1O[C@@H]12
inactive: Potency [2] | Potency [8] | Potency [9] | Potency [10] | outcome [11] | Potency [15] | Potency [3] | Potency [5] | Potency [6] | Potency [13]

CS(=O)(=O)N1CCc2c(-c3cnc(N)nc3)nc(N3CCOCC3)nc21
active: Potency [3] 590 nM | Potency [4] 148 nM | Potency [5] 2090 nM | Potency [7] 41.8 nM
inactive: Potency [2] | Potency [8] | Potency [9] | Potency [10] | outcome [11] | Potency [15]

c1cc(N[C@@H]2CCNC2)nc(-c2cnc3ccc(-c4cn[nH]c4)cn23)c1
active: Potency [8] 25500 nM | Potency [4] 9350 nM | Potency [5] 13200 nM | Potency [12] 26400 nM | Potency [13] 10500 nM
inactive: Potency [2] | Potency [9] | outcome [11] | Potency [15]
-12.3%: activity [1]

FC(F)c1nc2ccccc2n1-c1nc(N2CCOCC2)nc(N2CCOCC2)n1
active: Potency [3] 743 nM | Potency [5] 743 nM | Potency [6] 209 nM | Potency [7] 166 nM
inactive: Potency [2] | Potency [8] | Potency [9] | Potency [10] | outcome [11] | Potency [15]
